The text below walks through data of PubChem BioAssay AID743286 (National Center for Advancing Translational Sciences (NCATS), 2014).

The whole screen tested about 1,100 compounds, of which about 340 (31%) were called active. Roughly 40% stayed inconclusive and do not appear here. Calls follow the shape of the dose curve; as a rule, active = well fitted inhibition curve with a large enough effect; inconclusive = small, poorly fitted or top-dose-only effect; inactive = flat fitted curve, though single readings scatter. The list is a sample of the results. Entries that show only a call come without a potency.
Potency is read from the fitted curve at half-maximal effect.

Phosphatidylinositol 5-phosphate 4-kinase type-2 alpha (Homo sapiens), sequence (P48426 whole entry, looked up): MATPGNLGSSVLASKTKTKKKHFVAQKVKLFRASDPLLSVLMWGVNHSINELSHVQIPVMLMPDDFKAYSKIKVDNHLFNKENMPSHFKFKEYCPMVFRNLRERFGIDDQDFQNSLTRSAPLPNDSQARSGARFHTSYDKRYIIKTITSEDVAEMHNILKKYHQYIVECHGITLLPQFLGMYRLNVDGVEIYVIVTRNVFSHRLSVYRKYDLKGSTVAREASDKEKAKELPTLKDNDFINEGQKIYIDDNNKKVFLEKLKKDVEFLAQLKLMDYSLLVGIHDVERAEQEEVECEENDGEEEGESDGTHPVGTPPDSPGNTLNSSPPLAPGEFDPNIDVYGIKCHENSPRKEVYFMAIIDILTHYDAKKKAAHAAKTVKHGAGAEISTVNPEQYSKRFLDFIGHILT

The experiment has as its target Phosphatidylinositol 5-phosphate 4-kinase type-2 alpha (Homo sapiens) (UniProt P48426). Kind of experiment: qHTS for Inhibitors of PI5P4K: Confirmation in Primary Assay. Also: nearly all actives have a fitted effect of over 65% in size. The note with it: PI5P4Kalpha enzyme, ADP-Glo luminescence, 60 min; series mostly up to 76.9 µM. The essentials:
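ADP-Glo luminescence end-point quantified ADP produced by PI5P4Kα after 60 min at room temperature with 5 microM ATP. Buffer: HEPES pH 7.4, EGTA, 0.1% CHAPS, 5% DMSO final; compounds added before ATP.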
For orientation: Quantitative high-throughput screening tests each substance at several concentrations.
In the case of `Cc1noc(C)c1C(=O)Nc1ccc(-n2ccc(C(F)(F)F)n2)cc1`, the Potency entry is “inactive”. As for `O=C(NCc1ccco1)c1cc2ccc(O)cc2oc1=O`, the Potency was 14.1 µM (active). As for `C[C@H](NC(=O)c1cc2c(cn1)[nH]c1ccccc12)C(=O)O`, the figure is 10 µM (active); as for `COc1ccc2nc(-c3ccco3)c(-c3ccco3)nc2c1`, 10 µM (active); as for `CCc1ccccc1N1CSC2=C(C#N)C(c3ccccc3F)CC(=O)N2C1` (configuration not stated), 14.1 µM (active).

As for `Cc1nc(CS(=O)(=O)c2ccccc2)cc(N2CCOCC2)n1`, the Potency result was “inactive”. Take `COc1ccc2ccccc2c1C1CC(=O)N2CN(C3CCCCC3)CSC2=C1C#N` (configuration not stated): the Potency is 15.8 µM (active). In the case of `COCc1c(C(=O)N2CCc3ccccc32)oc2ccccc12` it was “inactive”; in that of `CCOC(=O)C1=C(N)N(c2ccccc2)C(=O)C1`, “inactive”; in that of `CCC(=O)Oc1ccc(C(=O)Nc2c[nH]c(=O)[nH]c2=O)cc1`, “inactive”.

In the case of `COc1ccc(C2=NCCn3nc4cc(OC)ccc4c32)cc1`, the Potency entry is “inactive”. As to `CC1CCN(C(=O)c2ccc(COc3ccccc3Cl)o2)CC1`, the Potency result was “inactive”.

As for `CCCCC1=CC2=C(c3ccco3)C(=O)C(C)(OC(=O)c3ccc(OC)cc3)C(=O)C2=CN1Cc1ccccc1` (configuration not stated), the Potency entry was “inactive”. In the case of `COc1ccc(CCn2c(O)cc3nn(-c4nc5ccccc5s4)c(=O)c-3c2C)cc1` it was 11.2 µM (active).

For the compound `Nc1nc(N)c2cc(S(=O)(=O)c3cccc(C(F)(F)F)c3)ccc2n1`, the Potency result is “inactive”. In the case of `CCCOc1ccc(CSc2ncn[nH]2)cc1` it was “inactive”. Regarding `NS(=O)(=O)c1ccc2c(c1)C1C=CCC1C(C1CC=CCC1)N2` (configuration not stated), the Potency is 28.2 µM (active).

`O=C(c1cc(-c2ccco2)nc2ccccc12)N(Cc1nnc(-c2ccc(Cl)cc2)o1)C1CC1`: the Potency result is “inactive”.

On to `COCCNC(=O)c1cc(-c2ccccc2)sc1N`, for which the Potency result was “inactive”. In the case of `Cc1cccc(C)c1NC(=O)C(c1ccccc1)n1c(=O)c(-c2ccco2)nc2ccccc21` (configuration not stated) it was “inactive”; in that of `O=S(=O)(c1ccc2nc(-c3ccco3)c(-c3ccco3)nc2c1)N1CCOCC1`, 15.8 µM (active). `CCN(CC(=O)Nc1ccc(NC(C)=O)cc1)Cc1c(O)ccc2cc(Br)ccc12`: the Potency was 15.8 µM (active).

Regarding `CC1Cc2ccccc2N1C(=O)COC(=O)CCc1nc2ccccc2c(=O)[nH]1` (configuration not stated), the Potency result is “inactive”. In the case of `Cc1ccc(C)c(OC(C)C(=O)Nc2ccc(S(=O)(=O)Nc3nccs3)cc2)c1` (configuration not stated) it was “inactive”; in that of `Cc1cc(C)cc(NC(=O)Cn2nnc(C(=O)NCc3ccc(F)cc3)c2N)c1`, “inactive”. In the case of `N#CC1=C2SCN(c3ccccc3)CN2C(=O)CC1c1ccccc1Cl` (configuration not stated), the Potency is 25.1 µM (active). Turning to `Cc1nn(-c2ccccc2)c2nc(=O)n(-c3ccccc3)cc12`, the Potency entry was “inactive”. As to `CC(=O)c1cccc(NC(=O)c2cc(-c3ccco3)nc3ccccc23)c1`, the Potency entry is “inactive”.

For `Cc1ccc(NC(=O)CN(C)C(=O)c2cccc(-n3cccc3)c2)cc1`, the Potency is 20 µM (active).

For the compound `COc1ccc(-c2nnn(CC(=O)N(CC(=O)NC3CCCC3)c3ccccc3)n2)cc1OC`, the Potency result was “inactive”. In the case of `NC(=O)C1CCN(CC(=O)Nc2ccc3c(c2)OCCO3)CC1`, the Potency result was “inactive”. As to `COc1ccc(C2CC(=O)N3CN(c4ccc(C)c(Cl)c4)CSC3=C2C#N)cc1OC` (configuration not stated), the Potency result is “inactive”. For `COC(=O)Cc1c(C)nc2nc(-c3ccc(C)cc3)[nH]n2c1=O`, the Potency was 6.31 µM (active).

Take `CC1Cc2ccccc2N1C(=O)CNc1cccc(S(=O)(=O)N2CCCC2)c1` (configuration not stated): the Potency entry was “inactive”.

On to `O=C(CCNS(=O)(=O)c1ccc(Br)s1)NCc1ccccc1Cl`, for which the Potency entry was “inactive”. As for `c1ccc(CNc2nc(NCC3CC3)nc3cc(-c4ccccc4)sc23)cc1`, the figure is 12.6 µM (active); as for `Cn1c(=O)oc2cc(S(=O)(=O)Nc3ccccc3)ccc21`, “inactive”; as for `COc1ccc(C(=O)NCCSc2ccccc2)cc1OC`, “inactive”. As for `NC(=O)[C@@H]1CC2(CC(c3cccc(NC(=O)COc4ccc(Cl)cc4)c3)=NO2)CN1C(=O)COc1ccc(Cl)cc1` (some centres not stated), the entry is “inactive”; as for `CCOc1ccc(CCNS(=O)(=O)c2cn(C)cn2)cc1OCC`, “inactive”; as for `O=C(c1ccccc1)c1ccc2nc(-c3ccco3)c(-c3ccco3)nc2c1`, 4.47 µM (active). For the compound `O=C(NC1CCCC1)C(c1ccncc1)N(C(=O)c1csnn1)c1ccccc1F` (configuration not stated), the Potency entry was “inactive”. In the case of `COc1cccc(N2CCN(C(=O)c3ccc(CS(=O)c4ccccc4C)o3)CC2)c1` (configuration not stated) it was “inactive”.

For `Cc1csc(NC(=O)CSc2nc3[nH]ncc3c(=O)[nH]2)n1`, the Potency entry was “inactive”. Take `N#Cc1c(NC(=O)CSc2ncnc3sccc23)oc(-c2ccco2)c1-c1ccco1`: the Potency was 17.8 µM (active). In the case of `Cc1ccc(NC(=O)CN(C)C(=O)c2cc(-c3ccco3)nc3ccccc23)cc1` it was 8.91 µM (active). As for `CCCCCCCCN1C(=O)[C@H](CC(=O)NCc2ccc(C)o2)C[C@@]2(C(=O)OC)CC(C)(C)CC=C12`, the entry is “inactive”; as for `Cc1ccc(-c2csc(NC(=O)c3ccno3)n2)cc1`, 28.2 µM (active); as for `COc1ccccc1Cc1c(-c2ccco2)nc2c(C)cc(Br)cn12`, “inactive”. As for `CCOC(=O)Nc1ccc2c(CNC(C)c3ccccc3OC)cc(=O)oc2c1` (configuration not stated), the Potency entry was “inactive”. In the case of `COc1ccc(NC(C)=O)cc1NC(=O)CSc1nc2ncccc2[nH]1` it was “inactive”; in that of `N#Cc1c(SCC(=O)Nc2nncs2)sc2c(O)cc(=O)[nH]c12`, 8.91 µM (active).

As for `O=C(Nc1nnc(-c2ccc(Cl)cc2)o1)c1nc2ccccc2s1`, the Potency was 14.1 µM (active).

On to `CCn1c(C(=O)OC)cc2c1ccn2-c1ccc(F)cc1`, for which the Potency result was “inactive”.

As to `Oc1cc2c(cc1C(c1ccc(Cl)c(Cl)c1)N1CCCC1)OCO2` (configuration not stated), the Potency is 12.6 µM (active). Turning to `Cc1nc(N)sc1-c1csc(Nc2cccc(C(=O)O)c2)n1`, the Potency was 15.8 µM (active).

`CCCCOc1ccc(S(=O)(=O)NC(=O)C2(C)CCN2C(=O)CCc2ccccc2)cc1` (configuration not stated): the Potency result was “inactive”. As for `O=S(=O)(Nc1nc(-c2ccccc2)cs1)c1cc(Cl)ccc1Cl`, the figure is 28.2 µM (active); as for `Cc1cc(NC(=O)CCCn2cc([N+](=O)[O-])cn2)n(Cc2ccc(F)cc2)n1`, “inactive”; as for `Cc1ccc([N+](=O)[O-])cc1Nc1nc(N2CCOCC2)nc(N2CCOCC2)n1`, “inactive”. In the case of `CCOC(=O)C1CCCN(C(=O)c2ccc(F)c(C)c2)CC1` (configuration not stated) it was “inactive”; in that of `Cc1ccc(NC(=O)CN(C)C(=O)COc2ccc(C(=O)c3ccc(F)cc3)cc2)cc1`, “inactive”; in that of `O=C(NC1CC1)C1=C[C@@H](c2c[nH]c3ccccc23)C[C@@H](OCc2ccc(CO)cc2)O1`, “inactive”. In the case of `CCCN(C(=O)c1cc(-c2ccco2)nc2ccccc12)c1c(N)n(Cc2ccccc2)c(=O)[nH]c1=O` it was 15.8 µM (active); in that of `CCc1ccc(C2CC(=O)N3CN(c4ccccc4)CSC3=C2C#N)cc1` (configuration not stated), 28.2 µM (active). Consider `COc1ccc2c([N+](=O)[O-])c(Cl)[nH]c2c1`, for which the Potency was 10 µM (active). As for `O=C(NCC1CC1)c1ccc(Nc2nc3ccc(Br)cc3[nH]2)cc1`, the entry is “inactive”.
